Experimental findings from PubChem BioAssay (NCATS) are described below.

Assay [1] in a line: qHTS for Inhibitors of Plasmodium falciparum (DD2) proliferation (AID 504314). A digest of the protocol:
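SYBR Green DNA-fluorescence growth assay: infected RBCs at 0.3% parasitemia, 2.5% hematocrit, 72 h compound exposure, 37C, 5% CO2; overnight lysis with dye at RT; normalized to 0.29 uM artemisinin and vehicle.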
On the technique in general: Quantitative high-throughput screening tests each substance at several concentrations.

Assay [2] in a line: qHTS for Inhibitors of Plasmodium falciparum (GB4) proliferation (AID 504315). Further: nearly all actives have a fitted effect of over 50% in size. Further: potency means the concentration at half of the fitted maximal effect. A digest of the protocol: (§1)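 Parasite growth measured as SYBR Green DNA fluorescence (ex 485, em 535 nm) after overnight lysis following 72 h culture at 37 °C, 0.3% parasitemia, 2.5% hematocrit. Values normalized against DMSO and 0.29 uM artemisinin controls, with plate-stack correction.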
The nature of assay [3]: qHTS for Inhibitors of Plasmodium falciparum (7G8) proliferation (AID 504316). Further: potency means the concentration at half of the fitted maximal effect; nearly all actives have a fitted effect of over 65% in size. A digest of the protocol:
as §1

The target of assay [4] is ATP-dependent 6-phosphofructokinase (Trypanosoma brucei brucei) (UniProt O15648). Put plainly: qHTS Assay to Find Inhibitors of T. brucei phosphofructokinase: hit validation (AID 492961). In outline: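 Luminescence from ADP-Glo reports ADP generated as T. brucei PFK (1.25 nM) phosphorylates 0.5 mM fructose-6-phosphate using 0.1 mM ATP. Reactions ran 45 min at room temperature, pH 8.0.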

In assay [5] the target is Ubiquitin carboxyl-terminal hydrolase 1 (Homo sapiens) (UniProt O94782). Put plainly: Inhibitors of USP1/UAF1: Pilot qHTS (AID 504865).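 Further: rhodamine fluorescence freed from ubiquitin-rhodamine substrate followed over time; top concentration of the series differs between compounds; nearly all actives have a fitted effect of over 35% in size.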 A digest of the protocol: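 Deubiquitinase activity followed as kinetic rhodamine fluorescence release from 150 nM Ub-Rho. 1 nM USP1/UAF1 with compound, after 15 min room-temperature preincubation, in HEPES pH 7.8 buffer containing TCEP, EDTA, BSA and Tween-20.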

Assay [6] addresses Luciferin 4-monooxygenase (Photinus pyralis) (UniProt P08659). Put plainly: Biochemical firefly luciferase enzyme assay for NPC (AID 624030).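 Further: purified P. pyralis luciferase at 10 nM with luciferin and ATP substrate; nearly all actives have a fitted effect of over 70% in size.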 In outline:
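Purified P. pyralis luciferase at 10 nM in 50 mM Tris Acetate (final), luminescence read within 5 minutes of enzyme addition to compounds. Activity normalised to PTC124 versus DMSO; concentration-response curves classed by r2, magnitude and activity.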

Assay [7] in a line: S16 Schwann cell PMP22 intronic element beta-lactamase assay (AID 624044; calls by dose curve; further: nearly all actives have a fitted effect of over 15% in size). The conditions noted are these: S16 rat Schwann cells, PMP22 element beta-lactamase FRET, 24 h; ratio activity, negative = inhibition: at 38.3 µM (top of the series). A digest of the protocol: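 Beta-lactamase reporter under a PMP22 intronic regulatory element in stable S16 rat Schwann cells; 24 h compound exposure. 460 nm blue signal normalized between DMSO (0%) and potassium clavulanate, with 535 nm FRET tracking viability; curves classed by r2 and response.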

Assay [8] in a line: S16 Schwann cell viability assay (CellTiter-Glo assay) (AID 624031).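 Further: cellular ATP luminescence as a viability measure; nearly all actives have a fitted effect of over 70% in size.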 In outline: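 Native S16 rat Schwann cells, 500-750 cells/well in DMEM with 10% FBS, dosed with compound after overnight culture and incubated 24h at 37 degree Celsius/5% CO2. Viability by CellTiter-Glo luminescence; % activity normalized to no-cell wells and DMSO-treated cells.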
(In general: Cellular ATP, detected with luciferase, serves as a proxy for viable cell number.)

Assay [9] in a line: S16 Schwann cell PMP22 intronic element firefly luciferase assay (AID 624032). Further: nearly all actives have a fitted effect of over 30% in size. In outline:
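Rat S16 Schwann cells stably carrying firefly luciferase driven by a PMP22 intronic element, in 10% FBS, treated 24 h at 37 C. ONE-Glo luminescence normalized to PTC124 control and DMSO (0%); curves classed by r2, magnitude and activity.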

For assay [10], the system named is 3D7. The assay can be described thus: qHTS profiling for inhibitors of Plasmodium falciparum proliferation (AID 504749). Further: nearly all actives have a fitted effect of over 60% in size. Further: potency means the concentration at half of the fitted maximal effect. The conditions noted are these: P. falciparum in erythrocytes, SYBR Green DNA, 72 h; series mostly up to 28.7 µM. In outline: (§2)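 Each compound contacts P. falciparum-infected red blood cells for 72 h at 37 C; lysis buffer (Tris, EDTA, saponin, Triton X, SYBR Green I) is added and fluorescence measured next morning; values normalized to controls.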

Assay [11] deals with 7G8. The description is as above. The conditions noted are these: P. falciparum in erythrocytes, SYBR Green DNA, 72 h; series mostly up to 28.7 µM. A digest of the protocol: as §2
For assay [12], the system named is ATS95. The description is as above. The conditions noted are these: P. falciparum in erythrocytes, SYBR Green DNA, 72 h; series mostly up to 28.7 µM. A digest of the protocol:
as §2

The test system of assay [13] is CP191. The assay is described as above. The conditions noted are these: P. falciparum in erythrocytes, SYBR Green DNA, 72 h; series mostly up to 28.7 µM. In outline:
as §2

Assay [14] has as its system CP192. The description is as above. The conditions noted are these: P. falciparum in erythrocytes, SYBR Green DNA, 72 h; series mostly up to 28.7 µM. A digest of the protocol: as §2
The test system of assay [15] is CP203. The assay is described as above. The conditions noted are these: P. falciparum in erythrocytes, SYBR Green DNA, 72 h; series mostly up to 28.7 µM. A digest of the protocol:
as §2

Assay [16] concerns CP247. The assay is described as above. The conditions noted are these: P. falciparum in erythrocytes, SYBR Green DNA, 72 h; series mostly up to 28.7 µM. A digest of the protocol: as §2
Assay [17] relates to CP256. Described as above. The conditions noted are these: P. falciparum in erythrocytes, SYBR Green DNA, 72 h; series mostly up to 28.7 µM. A digest of the protocol: as §2
The test system of assay [18] is CP262. Described as above. The conditions noted are these: P. falciparum in erythrocytes, SYBR Green DNA, 72 h; series mostly up to 28.7 µM. In outline: as §2
In assay [19] the test system is CP265. The assay is described as above. The conditions noted are these: P. falciparum in erythrocytes, SYBR Green DNA, 72 h; series mostly up to 28.7 µM. A digest of the protocol:
as §2

Assay [20] deals with CP305. Described as above. The conditions noted are these: P. falciparum in erythrocytes, SYBR Green DNA, 72 h; series mostly up to 28.7 µM. A digest of the protocol: as §2
Assay [21] concerns CP315. Described as above. The conditions noted are these: P. falciparum in erythrocytes, SYBR Green DNA, 72 h; series mostly up to 28.7 µM. In outline: as §2
The subject of assay [22] is DIV14. The description is as above. The conditions noted are these: P. falciparum in erythrocytes, SYBR Green DNA, 72 h; series mostly up to 28.7 µM. A digest of the protocol: as §2
Assay [23] has as its system DIV17. The description is as above. The conditions noted are these: P. falciparum in erythrocytes, SYBR Green DNA, 72 h; series mostly up to 28.7 µM. In outline:
as §2

Assay [24] deals with Dd2. The assay is described as above. The conditions noted are these: P. falciparum in erythrocytes, SYBR Green DNA, 72 h; series mostly up to 28.7 µM. A digest of the protocol:
as §2

Assay [25] has as its system ECU. The assay is described as above. The conditions noted are these: P. falciparum in erythrocytes, SYBR Green DNA, 72 h; series mostly up to 28.7 µM. A digest of the protocol: as §2
Assay [26] relates to FAB9. The description is as above. The conditions noted are these: P. falciparum in erythrocytes, SYBR Green DNA, 72 h; series mostly up to 28.7 µM. In outline: as §2
Assay [27] relates to GB4. Described as above. The conditions noted are these: P. falciparum in erythrocytes, SYBR Green DNA, 72 h; series mostly up to 28.7 µM. In outline: as §2
The subject of assay [28] is JCK. Described as above. The conditions noted are these: P. falciparum in erythrocytes, SYBR Green DNA, 72 h; series mostly up to 28.7 µM. A digest of the protocol: as §2
Assay [29] relates to PAD. Described as above. The conditions noted are these: P. falciparum in erythrocytes, SYBR Green DNA, 72 h; series mostly up to 28.7 µM. In outline: as §2
For assay [30], the system named is TAB109. The description is as above. The conditions noted are these: P. falciparum in erythrocytes, SYBR Green DNA, 72 h; series mostly up to 28.7 µM. A digest of the protocol:
as §2

Assay [31] has as its system W2. Described as above. The conditions noted are these: P. falciparum in erythrocytes, SYBR Green DNA, 72 h; series mostly up to 28.7 µM. In outline: as §2

Molecules are shown by their SMILES. Results filed as inconclusive are left out. Unmarked numbers belong to inactive results. Active and inactive are the calls of the source. Unless noted, the call rests on the fitted dose curve; in most records, active means well fitted curve in the direction sought with a large enough effect; inconclusive means small, poorly fitted or top-dose-only effect, or another doubt; inactive means no such curve, though single readings can be large; an effect the other way counts as inactive or inconclusive.

Chain of ATP-dependent 6-phosphofructokinase (Trypanosoma brucei brucei) (O15648 whole entry, looked up): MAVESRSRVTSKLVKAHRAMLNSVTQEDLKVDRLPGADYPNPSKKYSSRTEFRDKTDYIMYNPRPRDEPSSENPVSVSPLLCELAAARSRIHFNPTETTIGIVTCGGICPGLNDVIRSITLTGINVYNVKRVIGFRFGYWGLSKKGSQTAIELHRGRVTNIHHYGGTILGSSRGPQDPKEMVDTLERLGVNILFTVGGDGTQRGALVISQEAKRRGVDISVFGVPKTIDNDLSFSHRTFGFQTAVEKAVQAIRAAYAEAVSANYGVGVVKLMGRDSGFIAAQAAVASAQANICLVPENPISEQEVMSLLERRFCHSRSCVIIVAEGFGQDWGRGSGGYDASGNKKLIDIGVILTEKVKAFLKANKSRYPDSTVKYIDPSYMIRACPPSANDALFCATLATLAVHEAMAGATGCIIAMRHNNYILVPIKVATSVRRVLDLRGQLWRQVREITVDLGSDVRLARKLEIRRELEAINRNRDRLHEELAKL
Chain of Luciferin 4-monooxygenase (Photinus pyralis) (P08659 whole entry, looked up): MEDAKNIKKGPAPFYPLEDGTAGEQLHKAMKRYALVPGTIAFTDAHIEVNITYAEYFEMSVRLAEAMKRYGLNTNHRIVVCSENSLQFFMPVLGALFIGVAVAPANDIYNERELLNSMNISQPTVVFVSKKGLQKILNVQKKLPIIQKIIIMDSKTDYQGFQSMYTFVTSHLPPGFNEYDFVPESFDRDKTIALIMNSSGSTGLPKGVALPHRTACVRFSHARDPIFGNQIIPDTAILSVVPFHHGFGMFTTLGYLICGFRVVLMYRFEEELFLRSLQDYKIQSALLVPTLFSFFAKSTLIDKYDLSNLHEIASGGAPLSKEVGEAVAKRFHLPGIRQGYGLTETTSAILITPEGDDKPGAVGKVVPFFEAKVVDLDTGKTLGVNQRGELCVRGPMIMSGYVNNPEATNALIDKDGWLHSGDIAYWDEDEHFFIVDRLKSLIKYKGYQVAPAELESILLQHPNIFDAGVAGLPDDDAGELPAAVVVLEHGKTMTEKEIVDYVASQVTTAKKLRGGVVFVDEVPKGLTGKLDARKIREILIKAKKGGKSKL
Chain of Ubiquitin carboxyl-terminal hydrolase 1 (Homo sapiens) (O94782 whole entry, looked up): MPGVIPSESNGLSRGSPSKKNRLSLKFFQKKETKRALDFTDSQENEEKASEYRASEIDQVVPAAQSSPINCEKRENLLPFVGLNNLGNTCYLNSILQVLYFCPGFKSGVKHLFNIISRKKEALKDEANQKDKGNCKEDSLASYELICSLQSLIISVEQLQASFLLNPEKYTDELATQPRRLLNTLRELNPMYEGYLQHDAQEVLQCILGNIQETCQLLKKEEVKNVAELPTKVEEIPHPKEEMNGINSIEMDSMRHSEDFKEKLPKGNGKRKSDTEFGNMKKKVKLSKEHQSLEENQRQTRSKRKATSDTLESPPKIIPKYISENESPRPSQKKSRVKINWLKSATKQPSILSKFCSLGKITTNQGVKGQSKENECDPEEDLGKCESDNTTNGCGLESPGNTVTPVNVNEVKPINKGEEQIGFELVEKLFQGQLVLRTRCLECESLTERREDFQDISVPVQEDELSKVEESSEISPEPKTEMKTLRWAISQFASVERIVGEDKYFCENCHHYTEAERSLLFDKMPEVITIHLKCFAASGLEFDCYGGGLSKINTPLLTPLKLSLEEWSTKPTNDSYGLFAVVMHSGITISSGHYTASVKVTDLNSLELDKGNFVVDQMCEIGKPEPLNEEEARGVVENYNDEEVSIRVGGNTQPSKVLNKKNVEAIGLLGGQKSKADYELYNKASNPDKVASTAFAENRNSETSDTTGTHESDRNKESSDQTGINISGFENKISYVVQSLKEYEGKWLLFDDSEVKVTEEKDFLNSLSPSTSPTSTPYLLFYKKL

Regarding `COC(=O)C1=C(C(=O)OC)[C@@H]2Nc3ccccc3[C@@]23C[C@@H](C(=O)OC)N(S(=O)(=O)c2ccc([N+](=O)[O-])cc2)C3=N1`, in assay [1], the Potency result is “inactive”.

`CCCCc1nc2c(c3c1C[C@H](C)OC3)CN(C(=O)N[C@H](C(=O)OC)C(C)C)CC2`: the Potency result in assay [1] and in assay [2] was “inactive” throughout. For the same molecule, the Potency in assay [3] is 1350 nM (active).

`COc1ccc(CC(C)NCC(O)c2ccc(O)c(NC=O)c2)cc1` (stereo not drawn): the Potency entry in assay [4], in assay [5], in assay [6] and in [7] was “inactive” throughout.

For `COc1ccc(-c2nc3c(c4c2C[C@H](c2ccccc2)OC4)CN(C(=O)C2CCCCC2)CC3)c(C)c1`, the Potency entry in assay [1] is “inactive”.

On to `CC#CCN1c2ccccc2[C@]23C[C@@H](C(=O)OC)N(S(=O)(=O)c4ccc(C)cc4)C2=NC(C(=O)OC)=C(C(=O)OC)[C@H]13`, for which the Potency entry in assay [1] is “inactive”. The Potency in assay [2] was 1690 nM (active).

In the case of `CCN(CC)CCOCCOC(=O)C(CC)(CC)c1ccccc1` (tested in a mixture with another compound), the Potency result in assay [4], in assay [5], in [6], in [8], in [9] and in assay [10] was “inactive” throughout. In addition, the Potency entry in assay [12], in assay [14], in assay [16], in assay [18], in assay [21] and in assay [25] was “inactive” each time. Moreover, the Potency result in assay [26], in [28], in assay [29] and in [30] was “inactive” each time. Also, the Potency is 5620 nM (active) in [11]; 10000 nM (active) in [13]; 4260 nM (active) in assay [15]; 5620 nM (active) in assay [17]; 1120 nM (active) in assay [19]; 8490 nM (active) in [20]. Besides, the Potency in assay [22] is 1900 nM (active); in assay [23] it was 1510 nM (active); in assay [24] it was 891 nM (active); in assay [27] it was 8490 nM (active); in assay [31], 849 nM (active).
